ChEMBL document CHEMBL1961873, “Compounds: GSK PKIS; Assays: Nanosyn kinase panel” (2012)

What was measured:
[1] = biological target: Tyrosine-protein kinase SYK (Homo sapiens) (UniProt P43405); details: at 1 µM
[2] = biological target: T1, Tyrosine-protein kinase Tec (Homo sapiens) (UniProt P42680); details: at 0.1 µM
T1 sequence (whole entry): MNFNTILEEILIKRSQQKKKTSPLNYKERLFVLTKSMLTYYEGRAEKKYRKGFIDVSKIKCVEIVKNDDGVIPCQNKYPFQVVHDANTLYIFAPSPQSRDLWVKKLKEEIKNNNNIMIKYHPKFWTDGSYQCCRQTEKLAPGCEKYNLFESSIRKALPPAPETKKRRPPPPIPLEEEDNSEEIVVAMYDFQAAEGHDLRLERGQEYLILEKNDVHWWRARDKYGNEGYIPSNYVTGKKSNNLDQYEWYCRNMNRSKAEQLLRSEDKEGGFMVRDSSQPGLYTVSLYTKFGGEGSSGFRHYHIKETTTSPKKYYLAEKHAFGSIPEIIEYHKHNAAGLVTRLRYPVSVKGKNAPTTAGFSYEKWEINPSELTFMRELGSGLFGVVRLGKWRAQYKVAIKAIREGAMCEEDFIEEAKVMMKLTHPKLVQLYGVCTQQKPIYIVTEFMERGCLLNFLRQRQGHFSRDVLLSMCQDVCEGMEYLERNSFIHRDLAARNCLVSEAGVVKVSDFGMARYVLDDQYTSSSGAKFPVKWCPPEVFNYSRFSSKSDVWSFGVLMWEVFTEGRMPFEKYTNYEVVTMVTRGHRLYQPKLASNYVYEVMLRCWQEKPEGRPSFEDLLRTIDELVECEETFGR

[3] = biological target: T1, Tyrosine-protein kinase Tec (Homo sapiens); details: at 1 µM
[4] = biological target: Angiopoietin-1 receptor (Homo sapiens) (UniProt Q02763); details: at 0.1 µM
[5] = biological target: Angiopoietin-1 receptor (Homo sapiens) (UniProt Q02763); details: at 1 µM
[6] = biological target: T2, Non-receptor tyrosine-protein kinase TNK1 (Homo sapiens) (UniProt Q13470); details: at 0.1 µM
T2 sequence (whole entry): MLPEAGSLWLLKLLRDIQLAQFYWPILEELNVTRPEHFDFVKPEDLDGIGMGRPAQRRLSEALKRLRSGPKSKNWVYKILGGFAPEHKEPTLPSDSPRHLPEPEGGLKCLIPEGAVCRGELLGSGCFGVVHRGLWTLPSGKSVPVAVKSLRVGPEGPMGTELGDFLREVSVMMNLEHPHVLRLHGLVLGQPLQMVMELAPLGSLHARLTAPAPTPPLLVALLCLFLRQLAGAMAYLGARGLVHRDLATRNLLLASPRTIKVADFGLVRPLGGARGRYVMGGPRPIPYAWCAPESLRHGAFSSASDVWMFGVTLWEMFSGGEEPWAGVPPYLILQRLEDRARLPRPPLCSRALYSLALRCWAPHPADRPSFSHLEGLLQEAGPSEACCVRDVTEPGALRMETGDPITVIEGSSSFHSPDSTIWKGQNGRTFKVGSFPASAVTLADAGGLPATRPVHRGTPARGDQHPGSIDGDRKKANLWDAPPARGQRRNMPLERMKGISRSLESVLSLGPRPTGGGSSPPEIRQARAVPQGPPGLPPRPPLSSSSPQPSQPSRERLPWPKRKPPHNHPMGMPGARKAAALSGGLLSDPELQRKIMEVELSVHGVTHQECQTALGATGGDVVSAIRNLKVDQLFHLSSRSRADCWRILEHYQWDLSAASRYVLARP

[7] = biological target: T2, Non-receptor tyrosine-protein kinase TNK1 (Homo sapiens); details: at 1 µM
[8] = biological target: Activated CDC42 kinase 1 (Homo sapiens) (UniProt Q07912); details: at 0.1 µM
[9] = biological target: Activated CDC42 kinase 1 (Homo sapiens) (UniProt Q07912); details: at 1 µM
[10] = biological target: High affinity nerve growth factor receptor (Homo sapiens) (UniProt P04629); details: at 0.1 µM
[11] = biological target: High affinity nerve growth factor receptor (Homo sapiens) (UniProt P04629); details: at 1 µM
[12] = biological target: BDNF/NT-3 growth factors receptor (Homo sapiens) (UniProt Q16620); details: at 0.1 µM
[13] = biological target: BDNF/NT-3 growth factors receptor (Homo sapiens) (UniProt Q16620); details: at 1 µM
[14] = biological target: NT-3 growth factor receptor (Homo sapiens) (UniProt Q16288); details: at 0.1 µM
[15] = biological target: NT-3 growth factor receptor (Homo sapiens) (UniProt Q16288); details: at 1 µM
[16] = biological target: T3, Tyrosine-protein kinase TXK (Homo sapiens) (UniProt P42681); details: at 0.1 µM
T3 sequence (whole entry): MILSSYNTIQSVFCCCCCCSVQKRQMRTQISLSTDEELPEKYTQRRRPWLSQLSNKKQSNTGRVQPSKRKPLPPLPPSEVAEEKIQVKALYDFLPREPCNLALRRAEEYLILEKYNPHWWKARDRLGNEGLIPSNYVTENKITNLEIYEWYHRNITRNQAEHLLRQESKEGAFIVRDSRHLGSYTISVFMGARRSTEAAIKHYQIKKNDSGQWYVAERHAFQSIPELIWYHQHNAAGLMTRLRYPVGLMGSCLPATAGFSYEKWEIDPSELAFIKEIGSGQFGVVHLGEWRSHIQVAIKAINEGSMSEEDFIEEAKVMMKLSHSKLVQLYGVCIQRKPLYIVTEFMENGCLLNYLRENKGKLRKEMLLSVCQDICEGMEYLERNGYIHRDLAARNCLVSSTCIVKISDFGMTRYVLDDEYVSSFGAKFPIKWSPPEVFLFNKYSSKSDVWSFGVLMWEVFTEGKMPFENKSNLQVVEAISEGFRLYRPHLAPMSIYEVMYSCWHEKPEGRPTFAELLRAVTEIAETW

[17] = biological target: T3, Tyrosine-protein kinase TXK (Homo sapiens); details: at 1 µM
[18] = biological target: Non-receptor tyrosine-protein kinase TYK2 (Homo sapiens) (UniProt P29597); details: at 0.1 µM;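 further: each value is a mean of the inhibition readings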
[19] = biological target: T4, Dual specificity protein kinase TTK (Homo sapiens) (UniProt P33981); details: at 1 µM;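 further: reported figures are mean TTK inhibition at 1 µM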
T4 sequence (whole entry): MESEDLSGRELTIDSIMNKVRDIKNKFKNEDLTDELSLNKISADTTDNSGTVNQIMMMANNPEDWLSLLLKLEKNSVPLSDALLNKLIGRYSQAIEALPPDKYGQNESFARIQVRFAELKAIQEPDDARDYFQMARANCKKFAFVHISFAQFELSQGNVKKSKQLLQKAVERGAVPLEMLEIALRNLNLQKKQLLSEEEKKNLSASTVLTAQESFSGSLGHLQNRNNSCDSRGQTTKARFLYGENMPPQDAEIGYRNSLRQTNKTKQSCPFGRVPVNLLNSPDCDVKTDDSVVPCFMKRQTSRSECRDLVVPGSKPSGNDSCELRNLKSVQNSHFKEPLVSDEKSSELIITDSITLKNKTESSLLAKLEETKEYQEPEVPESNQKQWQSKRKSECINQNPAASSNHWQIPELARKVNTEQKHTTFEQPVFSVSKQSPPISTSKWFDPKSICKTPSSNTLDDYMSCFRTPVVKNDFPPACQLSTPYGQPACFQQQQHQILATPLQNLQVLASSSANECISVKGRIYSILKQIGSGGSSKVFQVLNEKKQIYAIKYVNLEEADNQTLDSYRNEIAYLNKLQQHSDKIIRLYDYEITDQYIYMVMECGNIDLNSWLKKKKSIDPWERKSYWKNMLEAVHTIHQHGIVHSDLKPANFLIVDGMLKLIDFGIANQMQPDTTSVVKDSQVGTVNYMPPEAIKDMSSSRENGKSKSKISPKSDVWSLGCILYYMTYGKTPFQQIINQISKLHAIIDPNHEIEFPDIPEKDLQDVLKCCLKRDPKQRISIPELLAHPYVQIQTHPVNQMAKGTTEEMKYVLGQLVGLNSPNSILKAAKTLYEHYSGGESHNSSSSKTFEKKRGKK

[20] = biological target: T5, Aurora kinase A (Homo sapiens) (UniProt O14965); details: at 0.1 µM;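 further: each reported value is a mean percent inhibition of Aurora-A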
T5 sequence (whole entry): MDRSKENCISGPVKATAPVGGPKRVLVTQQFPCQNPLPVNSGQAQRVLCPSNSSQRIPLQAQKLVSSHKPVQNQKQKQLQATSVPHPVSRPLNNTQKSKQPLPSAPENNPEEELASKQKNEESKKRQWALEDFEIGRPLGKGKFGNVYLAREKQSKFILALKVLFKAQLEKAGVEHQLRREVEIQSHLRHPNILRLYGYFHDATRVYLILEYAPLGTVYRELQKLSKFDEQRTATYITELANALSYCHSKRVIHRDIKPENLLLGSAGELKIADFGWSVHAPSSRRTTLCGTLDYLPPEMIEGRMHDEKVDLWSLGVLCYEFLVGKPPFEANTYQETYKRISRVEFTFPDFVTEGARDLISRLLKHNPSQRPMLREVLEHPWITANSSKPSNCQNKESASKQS

BDNF/NT-3 growth factors receptor (Homo sapiens), sequence (Q16620 32-822 limits assumed): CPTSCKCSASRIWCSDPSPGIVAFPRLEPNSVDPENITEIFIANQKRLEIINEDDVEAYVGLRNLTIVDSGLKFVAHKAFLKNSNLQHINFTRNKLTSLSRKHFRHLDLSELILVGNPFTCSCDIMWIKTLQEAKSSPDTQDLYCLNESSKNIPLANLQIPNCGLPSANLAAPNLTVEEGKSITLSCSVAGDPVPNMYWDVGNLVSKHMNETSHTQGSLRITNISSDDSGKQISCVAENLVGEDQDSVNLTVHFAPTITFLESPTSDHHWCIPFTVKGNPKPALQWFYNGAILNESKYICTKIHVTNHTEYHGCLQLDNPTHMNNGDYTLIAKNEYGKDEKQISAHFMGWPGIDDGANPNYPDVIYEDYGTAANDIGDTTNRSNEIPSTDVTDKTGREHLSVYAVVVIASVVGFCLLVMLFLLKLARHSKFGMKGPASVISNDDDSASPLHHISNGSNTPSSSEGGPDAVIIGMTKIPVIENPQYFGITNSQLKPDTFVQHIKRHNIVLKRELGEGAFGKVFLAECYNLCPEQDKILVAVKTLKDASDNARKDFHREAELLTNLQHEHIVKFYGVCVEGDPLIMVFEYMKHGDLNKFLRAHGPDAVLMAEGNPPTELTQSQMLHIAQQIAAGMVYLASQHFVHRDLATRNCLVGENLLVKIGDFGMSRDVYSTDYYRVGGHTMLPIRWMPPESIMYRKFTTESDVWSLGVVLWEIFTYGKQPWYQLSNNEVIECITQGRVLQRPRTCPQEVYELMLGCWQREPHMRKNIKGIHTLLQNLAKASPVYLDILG
NT-3 growth factor receptor (Homo sapiens), sequence (Q16288 32-839 limits assumed): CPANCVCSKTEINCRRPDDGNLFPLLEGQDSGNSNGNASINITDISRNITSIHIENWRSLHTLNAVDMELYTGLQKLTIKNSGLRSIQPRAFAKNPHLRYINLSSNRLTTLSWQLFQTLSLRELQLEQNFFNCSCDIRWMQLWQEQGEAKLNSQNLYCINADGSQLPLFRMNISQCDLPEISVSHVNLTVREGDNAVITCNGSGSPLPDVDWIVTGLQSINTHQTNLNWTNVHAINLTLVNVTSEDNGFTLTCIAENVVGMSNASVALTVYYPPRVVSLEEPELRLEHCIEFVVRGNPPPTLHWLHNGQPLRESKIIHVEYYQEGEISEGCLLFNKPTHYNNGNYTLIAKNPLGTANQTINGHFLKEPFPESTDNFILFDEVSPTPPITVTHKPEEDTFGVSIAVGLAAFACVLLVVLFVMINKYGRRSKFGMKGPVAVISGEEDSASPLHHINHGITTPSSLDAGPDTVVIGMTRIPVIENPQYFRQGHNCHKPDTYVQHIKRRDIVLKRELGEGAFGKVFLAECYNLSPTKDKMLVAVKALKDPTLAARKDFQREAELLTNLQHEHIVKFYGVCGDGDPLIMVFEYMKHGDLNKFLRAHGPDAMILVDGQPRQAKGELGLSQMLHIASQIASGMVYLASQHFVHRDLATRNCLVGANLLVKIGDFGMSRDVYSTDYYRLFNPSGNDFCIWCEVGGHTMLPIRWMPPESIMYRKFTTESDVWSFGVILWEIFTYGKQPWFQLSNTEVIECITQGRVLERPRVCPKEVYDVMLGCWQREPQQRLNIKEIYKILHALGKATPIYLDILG
Activated CDC42 kinase 1 (Homo sapiens), sequence (Q07912 whole entry, looked up): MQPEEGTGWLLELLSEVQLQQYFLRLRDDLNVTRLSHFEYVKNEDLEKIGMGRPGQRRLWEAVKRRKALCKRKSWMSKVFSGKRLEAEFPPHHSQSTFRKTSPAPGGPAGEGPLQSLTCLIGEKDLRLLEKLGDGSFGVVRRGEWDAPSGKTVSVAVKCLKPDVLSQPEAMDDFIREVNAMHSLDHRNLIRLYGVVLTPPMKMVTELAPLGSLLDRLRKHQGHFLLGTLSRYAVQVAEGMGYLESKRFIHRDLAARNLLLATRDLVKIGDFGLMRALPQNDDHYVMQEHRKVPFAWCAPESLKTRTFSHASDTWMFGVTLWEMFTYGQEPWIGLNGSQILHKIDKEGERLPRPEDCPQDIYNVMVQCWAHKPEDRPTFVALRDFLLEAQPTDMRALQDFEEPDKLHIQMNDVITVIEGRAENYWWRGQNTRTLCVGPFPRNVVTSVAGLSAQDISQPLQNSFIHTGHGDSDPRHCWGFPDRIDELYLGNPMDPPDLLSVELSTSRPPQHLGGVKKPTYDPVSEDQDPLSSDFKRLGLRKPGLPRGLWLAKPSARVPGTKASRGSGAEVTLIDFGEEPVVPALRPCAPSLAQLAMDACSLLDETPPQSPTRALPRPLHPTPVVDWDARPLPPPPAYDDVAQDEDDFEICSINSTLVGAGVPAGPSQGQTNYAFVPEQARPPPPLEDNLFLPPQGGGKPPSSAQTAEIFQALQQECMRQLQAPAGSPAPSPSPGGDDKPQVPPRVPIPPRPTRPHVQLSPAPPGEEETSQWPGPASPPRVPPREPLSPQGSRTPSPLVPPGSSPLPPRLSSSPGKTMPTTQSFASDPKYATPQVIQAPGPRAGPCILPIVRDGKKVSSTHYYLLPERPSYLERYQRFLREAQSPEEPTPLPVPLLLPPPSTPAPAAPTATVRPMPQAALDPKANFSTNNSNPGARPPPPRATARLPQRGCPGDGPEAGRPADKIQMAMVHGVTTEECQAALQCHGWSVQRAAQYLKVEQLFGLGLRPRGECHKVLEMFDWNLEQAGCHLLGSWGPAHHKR
Angiopoietin-1 receptor (Homo sapiens), sequence (Q02763 whole entry): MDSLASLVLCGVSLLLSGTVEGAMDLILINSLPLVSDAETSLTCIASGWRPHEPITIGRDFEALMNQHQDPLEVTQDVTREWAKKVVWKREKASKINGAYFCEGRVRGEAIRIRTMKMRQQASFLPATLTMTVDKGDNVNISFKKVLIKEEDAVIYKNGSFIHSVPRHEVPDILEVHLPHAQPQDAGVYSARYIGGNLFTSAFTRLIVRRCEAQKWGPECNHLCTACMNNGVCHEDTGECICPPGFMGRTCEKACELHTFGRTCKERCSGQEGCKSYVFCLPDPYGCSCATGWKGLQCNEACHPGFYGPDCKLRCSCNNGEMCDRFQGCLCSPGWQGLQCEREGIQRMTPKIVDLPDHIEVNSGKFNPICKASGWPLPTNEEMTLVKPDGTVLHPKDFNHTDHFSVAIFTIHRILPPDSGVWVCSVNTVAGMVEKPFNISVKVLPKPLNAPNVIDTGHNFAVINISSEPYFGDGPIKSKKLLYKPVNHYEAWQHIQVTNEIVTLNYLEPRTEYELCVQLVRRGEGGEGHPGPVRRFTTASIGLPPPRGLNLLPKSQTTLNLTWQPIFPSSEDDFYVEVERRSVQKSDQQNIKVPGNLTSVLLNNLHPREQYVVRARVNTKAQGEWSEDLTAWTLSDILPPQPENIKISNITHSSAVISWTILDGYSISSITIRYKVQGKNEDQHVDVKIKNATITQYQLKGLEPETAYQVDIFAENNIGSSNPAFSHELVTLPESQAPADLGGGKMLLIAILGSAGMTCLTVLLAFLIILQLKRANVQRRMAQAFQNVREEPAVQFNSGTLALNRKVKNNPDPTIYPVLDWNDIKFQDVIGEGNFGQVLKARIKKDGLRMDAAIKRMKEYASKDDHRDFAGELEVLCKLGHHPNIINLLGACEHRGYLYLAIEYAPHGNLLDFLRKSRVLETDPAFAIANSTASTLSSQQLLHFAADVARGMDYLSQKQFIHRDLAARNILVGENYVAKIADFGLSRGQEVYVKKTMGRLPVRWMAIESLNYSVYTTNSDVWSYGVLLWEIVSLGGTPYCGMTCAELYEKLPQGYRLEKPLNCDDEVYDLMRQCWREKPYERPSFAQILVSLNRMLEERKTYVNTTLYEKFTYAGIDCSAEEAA
Non-receptor tyrosine-protein kinase TYK2 (Homo sapiens), sequence (P29597 whole entry): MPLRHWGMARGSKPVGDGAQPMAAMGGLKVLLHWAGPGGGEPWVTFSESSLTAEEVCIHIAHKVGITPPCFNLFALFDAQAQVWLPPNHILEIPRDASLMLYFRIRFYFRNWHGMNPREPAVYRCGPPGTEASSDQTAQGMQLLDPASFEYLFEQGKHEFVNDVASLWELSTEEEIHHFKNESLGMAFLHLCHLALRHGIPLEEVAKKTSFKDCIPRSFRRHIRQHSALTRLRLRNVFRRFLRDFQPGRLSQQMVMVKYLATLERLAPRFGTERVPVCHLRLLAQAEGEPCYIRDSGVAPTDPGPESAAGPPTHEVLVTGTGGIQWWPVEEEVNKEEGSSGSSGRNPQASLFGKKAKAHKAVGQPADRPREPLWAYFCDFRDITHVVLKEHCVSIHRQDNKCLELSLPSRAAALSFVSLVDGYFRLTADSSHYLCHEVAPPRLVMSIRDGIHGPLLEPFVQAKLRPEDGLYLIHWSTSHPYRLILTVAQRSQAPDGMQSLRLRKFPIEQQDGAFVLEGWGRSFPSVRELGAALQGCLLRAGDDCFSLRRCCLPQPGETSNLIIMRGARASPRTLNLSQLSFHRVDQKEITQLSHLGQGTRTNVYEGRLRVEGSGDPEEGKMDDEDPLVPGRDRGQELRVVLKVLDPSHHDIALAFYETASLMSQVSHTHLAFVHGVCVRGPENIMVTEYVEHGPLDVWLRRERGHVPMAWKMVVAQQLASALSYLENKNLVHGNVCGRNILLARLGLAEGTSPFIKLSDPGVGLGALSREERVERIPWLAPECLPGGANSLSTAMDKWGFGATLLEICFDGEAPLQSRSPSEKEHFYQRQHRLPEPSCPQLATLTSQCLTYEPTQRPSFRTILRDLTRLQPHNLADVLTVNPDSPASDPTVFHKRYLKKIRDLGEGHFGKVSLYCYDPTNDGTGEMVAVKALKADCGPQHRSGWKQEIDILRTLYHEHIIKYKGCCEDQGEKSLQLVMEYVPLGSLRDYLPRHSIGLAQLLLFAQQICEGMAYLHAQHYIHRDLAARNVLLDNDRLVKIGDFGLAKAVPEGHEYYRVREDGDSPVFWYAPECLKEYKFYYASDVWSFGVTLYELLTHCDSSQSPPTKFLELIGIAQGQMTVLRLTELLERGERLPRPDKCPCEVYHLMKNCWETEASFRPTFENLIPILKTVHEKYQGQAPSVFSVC

Row | Compound | inhibition [1] | inhibition [2] | inhibition [3] | inhibition [4] | inhibition [5] | inhibition [6] | inhibition [7] | inhibition [8] | inhibition [9] | inhibition [10] | inhibition [11] | inhibition [12] | inhibition [13] | inhibition [14] | inhibition [15] | inhibition [16] | inhibition [17] | inhibition [18] | inhibition [19] | inhibition [20]
1 | [O-][S+]1CCN(Cc2ccc(-c3ccc4ncnc(Nc5ccc(OCc6ccccc6)c(F)c5)c4c3)o2)CC1 | -0.11% | 3.42% | 4.7% | 2.18% | 2.24% | 0.61% | 7.01% | 0.67% | 0.38% | 1.24% | 1.44% | 1.84% | 1.51% | 0.84% | 2.26% | 2.49% | 3.34% | -3.81% | 12.9% | 2.01%
2 | COc1cc2ncn(-c3cc(O[C@H](C)c4ccccc4Cl)c(C(N)=O)s3)c2cc1OC | -0.3% | 5.59% | 19.3% | 12.7% | 41.7% | 17.7% | 70.8% | 6.31% | 28.2% | 1.31% | 12.4% | 8.25% | 43.3% | 16.1% | 62.6% | 5.04% | 15.8% | -0.55% | 13.2% | 2.7%
3 | CCn1c(-c2nonc2N)nc2cnc(Oc3cccc(NC(=O)c4ccc(OCCN5CCOCC5)cc4)c3)cc21 | 1.88% | 3.35% | 5.81% | 3.75% | 6.59% | 0.95% | 5.9% | -0.31% | -0.19% | 4.32% | -0.09% | 3.18% | 0.84% | 2.85% | 2.49% | 5.3% | 5.82% | -1.13% | 10.2% | 6.07%
4 | COC(=O)Nc1nc2cc(Oc3ccc(NC(=O)Nc4cccc(C(=O)O)c4)cc3)ccc2[nH]1 | -0.23% | -2.22% | 0.87% | 1.97% | 7.16% | -0.91% | 17.4% | -0.08% | 0.6% | 1.98% | 3.47% | 0.82% | 1.02% | 1.95% | 3.8% | -2.97% | 1.48% | 1.17% | 9.64% | -1.89%
5 | COc1cc(C)c(NC(=O)CN(C)C)cc1Nc1nc(Nc2cccc(F)c2C(N)=O)c2cc[nH]c2n1 | 0.44% | 1.93% | 3.64% | 0.55% | 0.17% | 30.8% | 73.4% | 1.18% | 14% | 2.31% | 13% | 2.25% | 1.27% | 2.83% | 4.14% | 0.4% | -0.74% | 1% | 53.5% | 2.06%
6 | COC(=O)Nc1nc2cc(Oc3cccc(NC(=O)Nc4cc(C(F)(F)F)ccc4F)c3)ccc2[nH]1 | -0.22% | 1.48% | 2.64% | 1.09% | 5.44% | -0.45% | -3.58% | -0.5% | -1.08% | -2.72% | -0.96% | -0.54% | 2.43% | -0.83% | 5.81% | 2.14% | 2.8% | 1.53% | 0.75% | 1.04%
7 | O=C1NC(=O)C(c2ccccc2Cl)=C1Nc1cccc(O)c1 | -0.68% | 3.78% | 4.55% | 1.47% | 5.97% | 3.82% | 2.57% | 1.29% | 3.26% | 4.19% | 0.59% | 1.19% | 1.88% | 0.46% | 4.4% | 3.39% | 4.53% | -5.26% | -9.72% | 3.17%
8 | O=C1Nc2ccc(C(=O)c3ccco3)cc2C1=Cc1cc(Cl)c(O)c(Cl)c1 | -0.93% | 3.56% | 9.55% | 2.1% | 3.01% | 38.9% | 85.3% | 1.92% | 6.27% | 4.97% | 21% | 5.68% | 29.1% | 9.19% | 47.1% | 3.45% | 11.2% | -3.77% | 21.9% | 7.35%
9 | O=C1NC(=O)C(N2CCc3ccccc32)=C1c1ccc(Cl)cc1 | -1.26% | 6.1% | 9.11% | 5.59% | 8.86% | 4.03% | -0.43% | 3.17% | 1.5% | 4.36% | 3.04% | 3.69% | 7% | 2.99% | 4.89% | 5.42% | 8.99% | -4.08% | 2.25% | 2.79%
10 | NS(=O)(=O)c1ccc(N/N=C2\C(=O)Nc3ccc(C(=O)NCCc4c[nH]cn4)cc32)cc1 | -0.45% | 5.46% | 12.1% | 1.64% | 3.16% | 1.59% | 10.1% | 1.35% | 2.72% | 5.55% | 14.9% | 6.79% | 31.4% | 9.97% | 41.8% | 3.49% | 3.55% | -1.79% | 71.5% | 3.83%
11 | NCc1ccc(-c2nc(-c3ccc(Cl)c(O)c3)c(-c3ccncc3)[nH]2)cc1 | 1.13% | 6.38% | 33% | 4.33% | 21% | -1.81% | 1.42% | -0.36% | -0.9% | -4.35% | -1.42% | -0.05% | 0.73% | -0.91% | 1.61% | 18.9% | 61.1% | 1.75% | 7.44% | 1.53%
12 | Fc1cccc(COc2ccc(Nc3ncnc4sc(-c5cccs5)cc34)cc2Cl)c1 | 1.01% | -0.73% | 1.47% | 1.07% | 2.01% | 3.5% | 4.12% | -0.19% | 1.13% | 1.3% | 2.88% | 1.85% | 1.29% | 1.21% | 1.03% | 2.2% | 0.81% | -0.26% | 2.5% | 1.44%
